This passage reports Potency results from ChEMBL document CHEMBL1201862, “PubChem BioAssay data set” (2004).

Out of some 400,000 compounds screened, about 2,100 (0.53%) were called active. Inconclusive results (about 14%) are left out. This is one part of a sample in which actives are shown more often than they occur. How the calls were made is not given here.

The test deals with Ataxin-2 (Homo sapiens) (UniProt Q99700). Briefly: qHTS for Inhibitors of ATXN expression. In kind it is functional. (qHTS replaces the single test concentration by a dilution series.)
Sequence of Ataxin-2 (Homo sapiens) (Q99700 whole entry): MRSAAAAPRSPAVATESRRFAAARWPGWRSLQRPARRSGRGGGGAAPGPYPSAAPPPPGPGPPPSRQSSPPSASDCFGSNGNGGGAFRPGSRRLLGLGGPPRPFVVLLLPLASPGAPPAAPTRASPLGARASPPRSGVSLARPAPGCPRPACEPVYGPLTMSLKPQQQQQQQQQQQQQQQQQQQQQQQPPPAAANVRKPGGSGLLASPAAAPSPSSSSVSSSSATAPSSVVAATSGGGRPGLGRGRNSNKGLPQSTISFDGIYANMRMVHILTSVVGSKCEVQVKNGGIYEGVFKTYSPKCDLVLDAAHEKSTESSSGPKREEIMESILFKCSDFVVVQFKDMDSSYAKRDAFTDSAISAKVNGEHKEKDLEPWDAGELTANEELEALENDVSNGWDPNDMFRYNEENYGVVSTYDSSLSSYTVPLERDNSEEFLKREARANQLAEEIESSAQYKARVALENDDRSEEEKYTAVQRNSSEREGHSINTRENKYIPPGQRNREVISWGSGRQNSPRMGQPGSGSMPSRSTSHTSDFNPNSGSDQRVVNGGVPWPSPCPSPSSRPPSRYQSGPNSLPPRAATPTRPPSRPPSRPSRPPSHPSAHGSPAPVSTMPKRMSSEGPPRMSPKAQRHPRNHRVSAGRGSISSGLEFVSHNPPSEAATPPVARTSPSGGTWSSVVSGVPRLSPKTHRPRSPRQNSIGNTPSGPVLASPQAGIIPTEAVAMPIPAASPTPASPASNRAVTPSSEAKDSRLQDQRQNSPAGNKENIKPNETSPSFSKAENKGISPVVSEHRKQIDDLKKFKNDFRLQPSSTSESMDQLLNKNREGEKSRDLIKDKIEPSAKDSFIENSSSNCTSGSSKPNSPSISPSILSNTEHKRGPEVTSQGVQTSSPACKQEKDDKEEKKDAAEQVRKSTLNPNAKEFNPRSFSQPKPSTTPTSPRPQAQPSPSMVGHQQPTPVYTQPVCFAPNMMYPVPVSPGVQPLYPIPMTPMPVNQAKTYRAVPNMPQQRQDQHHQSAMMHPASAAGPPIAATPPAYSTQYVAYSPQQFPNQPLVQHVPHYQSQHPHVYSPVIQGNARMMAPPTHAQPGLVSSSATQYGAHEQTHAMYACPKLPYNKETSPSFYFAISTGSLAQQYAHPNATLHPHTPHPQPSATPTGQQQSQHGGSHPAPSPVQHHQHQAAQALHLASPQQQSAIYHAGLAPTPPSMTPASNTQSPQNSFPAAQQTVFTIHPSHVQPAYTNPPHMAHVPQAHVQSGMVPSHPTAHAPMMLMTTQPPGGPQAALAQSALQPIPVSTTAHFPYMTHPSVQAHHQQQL
On to `N#C/C(=C\c1ccncc1)c1nc2c(s1)CCCC2`, for which the Potency entry is “inactive”. The value for `Cc1cc2cc3c(=O)[nH]c(=O)nc-3n(CC(O)C(O)C(O)CO)c2cc1C` (centres undefined) was “inactive”; that for `COC(=O)CN1C(=O)N/C(=C/c2cc(Cl)c(OC)c(OC)c2)C1=O` was “inactive”. In the case of `C=C(C)CN=C(S)NN=C1c2ccccc2-c2ccccc21`, the Potency entry is “inactive”.

Take `CCN(CC)c1ccc2cc(C(N)=O)c(=O)oc2c1`: the Potency entry was “inactive”. Turning to `O=C(CCC(=O)c1cccs1)NC1CCCCCC1`, the Potency result was “inactive”.

As to `Sc1nnc(-c2ccccc2)n1/N=C/c1cccc(Cl)c1`, the Potency entry is “inactive”. `OCC1(CC2CCCCO2)CCN(Cc2ccccc2-c2ccco2)CC1` (centres undefined): the Potency result was “inactive”. As for `Cc1ccc2sc(N(CCCN(C)C)C(=O)c3ccc(S(=O)(=O)N(C)C4CCCCC4)cc3)nc2c1C`, the Potency is 25.1 µM (active). On to `Cc1ccccc1CS(=O)(=O)c1nnc([C@H](Cc2ccccc2)NC(=O)OC(C)(C)C)o1`, for which the Potency was 35.5 µM (active). For `CCN(C(=O)c1cc2c(=O)n3ccccc3nc2n1C)C1CCCCC1`, the Potency entry is “inactive”.

Turning to `O=C(Nc1cc(S(=O)(=O)N2CCCC2)ccc1Cl)c1ccncc1`, the Potency entry was “inactive”. As for `Cc1ccccc1-n1nnnc1SCc1cc(=O)n2ccsc2n1`, the Potency entry is “inactive”. The value for `COc1ccc(CNC[C@@H](CCCCN(C)Cc2ccc(OC)cc2)N2C[C@H](c3ccccc3)N(CCc3ccc(Cl)c(Cl)c3)C(=O)C2=O)cc1` was 25.1 µM (active); that for `N#Cc1sc2nc(-c3cccs3)cc(-c3ccccc3)c2c1N` was “inactive”; that for `CCc1c(C)c(C#N)c2nc3ccccc3n2c1S` was “inactive”. Consider `CCCNS(=O)(=O)c1ccc2nc(NC(=O)c3ccc(F)cc3)sc2c1`, for which the Potency is 39.8 µM (active).

Turning to `CCc1cc2c(COC(=O)c3cccc(S(C)(=O)=O)c3)cc(=O)oc2cc1O`, the Potency result was “inactive”. The value for `Cc1ccc2c(CN(C)Cc3ccccc3)cc(=O)oc2c1C` was “inactive”.

`Cc1c(CCOC(=O)CC23CC4CC(CC(C4)C2)C3)sc[n+]1CC(=O)c1ccccc1`: the Potency is 29.9 µM (active). For `CC12CCC(C(=O)N(CC3CO3)C1=O)C2(C)C` (centres undefined), the Potency result was “inactive”. As for `OCc1ccccc1-c1ccc2nccn2c1`, the entry is “inactive”. As for `Cc1ccc(C(=O)OCC(=O)NCCc2ccccc2)cc1C`, the entry is “inactive”; as for `COc1ccc(OC)c([N+](=O)[O-])c1C(N)=O`, “inactive”; as for `CCC(CO)Oc1cc(NCc2ccccc2C(F)(F)F)c2ncn(C(C)C)c2c1` (centres undefined), 25.1 µM (active). As for `CCCCc1c(-c2ccccc2OC)ncn1CCc1ccc(OC)cc1`, the figure is 39.8 µM (active); as for `Cc1ccc(CSc2nnc([C@@H]3CCCN3C(=O)OC(C)(C)C)o2)cc1`, “inactive”. Regarding `CCOC(=O)c1c(NC(=O)c2ccc(S(=O)(=O)N3CCC(C)CC3)cc2)sc2c1CCN(C(C)C)C2`, the Potency result is “inactive”.

Take `COC(=O)c1ccc(NS(=O)(=O)c2ccc3c(c2)n(C)c(=O)n3C)cc1`: the Potency result was “inactive”. Turning to `CCCCCCN1C[C@H](n2cc(C3CC3)nn2)[C@@H](O)C[C@@H]1c1ccc(C)cc1`, the Potency was 35.5 µM (active).

Consider `CCOc1ccc(C2C(C(=O)OC)=CN(CCOC)C=C2C(=O)OC)cc1`, for which the Potency entry was “inactive”. The value for `CN1C/C(=C/c2ccccc2[N+](=O)[O-])C(=O)/C(=C\c2ccccc2[N+](=O)[O-])C1` was 2.99 µM (active); that for `COc1ccc(CCNC(=O)CCCn2c(=O)c3ccccc3n(Cc3cccc(Cl)c3)c2=O)cc1OC` was 39.8 µM (active); that for `N#Cc1c(-c2ccncc2)cc(-c2ccc(F)cc2)nc1N` was “inactive”. The value for `Cc1ccc(S(=O)(=O)N[C@@H](Cc2ccccc2)C(=O)N2CCC[C@@H]2C(=O)O)cc1` was “inactive”; that for `CC(=O)N(CC(=O)Nc1nn(-c2ccccc2)nc1C(N)=O)Cc1ccccc1` was 39.8 µM (active). As for `COc1ccc(C(=O)NCCNc2nc3c(C)cccc3cc2C#N)cc1OC`, the Potency entry was “inactive”. Take `COc1ccc(CNC(=O)COC(=O)c2ccc(OCC3CCCO3)cc2)cc1` (centres undefined): the Potency entry was “inactive”.

In the case of `Cc1cc(O)c(C(C)C)cc1C1(c2cc(C(C)C)c(O)cc2C)OC(=O)c2ccccc21`, the Potency was 31.6 µM (active). Take `O=S(=O)(c1ccc(F)cc1)N1CCc2ccccc2C1`: the Potency result was “inactive”. As for `CNc1ccc(N=Nc2cc[n+]([O-])cc2C)cc1C`, the Potency was 28.2 µM (active).

For the molecule `CCN(CC)c1ccc(C(=O)c2cnc(/N=C/N(C)C)s2)cc1`, the Potency result was “inactive”. The value for `O=C(Nc1cccc(NC(=O)c2cccc([N+](=O)[O-])c2)n1)c1cccc([N+](=O)[O-])c1` was “inactive”; that for `COc1ccc2c(c1)c(=Cc1ccc(N(C)C)cc1)c1cc(-c3ccccc3)[n+](C)n12` was 17.8 µM (active); that for `Cc1nn(-c2ccccc2)c(Cl)c1C(=O)NNC(=O)c1ccncc1` was “inactive”. As to `Nc1nc(-c2sc3nc4c(cc3c2N)CCCC4)nc(N2CCOCC2)n1`, the Potency entry was “inactive”. As for `CCc1nnc(NC(=O)CSc2nc3c(cc2C#N)CCC3)s1`, the entry is “inactive”. For `CC1CCN(S(=O)(=O)N2CCN(C(=O)c3ccc4c(c3)OCO4)CC2)CC1`, the Potency entry was “inactive”. In the case of `CN(C)C(=O)CCc1ccc2c3c([nH]c2c1)[C@]1(CCC2CCCC2)[C@@H](C(=O)N2CCOCC2)C[C@H](CC(=O)NCCC2=CCCCC2)C(=O)N1CC3`, the Potency was 35.5 µM (active).

For `Nc1nc(Sc2ccc([N+](=O)[O-])c3nonc23)c2nc[nH]c2n1`, the Potency was 22.4 µM (active). The value for `O=c1oc2ccc(Br)cc2cc1S(=O)(=O)c1ccc(F)cc1` was “inactive”. For the molecule `O=C(CSc1ccc(F)cc1)Nc1ccccc1Br`, the Potency entry is “inactive”. In the case of `Cc1onc(-c2ccccc2Cl)c1C(=O)Nc1cc(=O)n(C)c(=O)n1C`, the Potency result was “inactive”. As for `Cc1cccc(C(=O)NCC(=O)N2CC=C(c3ccccc3)CC2)c1`, the entry is “inactive”.

Regarding `Nc1c(C(=O)CSc2ncccn2)c(=O)[nH]c(=O)n1C1CC1`, the Potency entry was “inactive”. The value for `CC(C)N1CCN(CC2COc3ccccc3O2)CC1` (centres undefined) was “inactive”; that for `Cc1ccc2oc(=O)c3cnn(CC(=O)Nc4ccccc4N4CCN(C)CC4)c3c2c1` was 7.08 µM (active); that for `COCCN1C=C(C(=O)OC)C(c2ccc(Cl)cc2)C(C(=O)OC)=C1` was “inactive”.

For `COCCNc1nnc(SCC(=O)Nc2cc(C)on2)s1`, the Potency entry was “inactive”. The value for `CC1CC(C)CN(CC(=O)N2CCOCC2)C1` (centres undefined) was “inactive”. As for `COC(=O)c1cc(-n2cccc2)ccc1N1CCOCC1`, the entry is “inactive”; as for `Cc1c(Cl)cccc1N/C(SCC(=O)N1CCCCCC1)=C(/C#N)c1nc2ccccc2s1`, 25.1 µM (active); as for `COc1ccc(CN(C)C(S)=Nc2ccc(Cl)cc2)cc1`, “inactive”.

With `COc1ccc(NC(=O)CSc2c3c(nc4cc(Cl)ccc24)CCCC3)cc1OC`, the Potency was 31.6 µM (active). `CCC1Cc2c(nc(N)c3c(N)nc(N4CCOCC4)c(C#N)c23)O1` (centres undefined): the Potency result was “inactive”. The value for `Cn1nc(C(=O)Nc2ccc(Br)cc2)cc1C(=O)Nc1ccc(Br)cc1` was “inactive”. As for `CCC1(CC)Nc2ccccc2C(=O)N1c1ccc(OC)cc1`, the entry is “inactive”; as for `COc1ccc(C[C@@H]2OC3(C=CC(=O)C=C3)O[C@H]2Cc2ccc(OC)cc2)cc1`, 3.98 µM (active). For the molecule `Cc1ccc2c(CNCc3ccc(C)o3)c(C(=O)O)n(Cc3ccc(F)cc3)c2c1`, the Potency is 35.5 µM (active). The value for `Cc1cc(S(=O)(=O)c2cc3ccc(O)c(C)c3oc2=O)ccc1F` was “inactive”; that for `Cc1ccccc1CNC(=O)c1ccccc1NS(C)(=O)=O` was “inactive”. On to `COc1ccc(S(=O)(=O)N(C)C[C@@H]2OCCCC[C@@H](C)Oc3ccc(NC(=O)NC(C)C)cc3C(=O)N([C@H](C)CO)C[C@@H]2C)cc1`, for which the Potency entry was “inactive”. As for `N#C/C(=C(/O)CCCl)c1ccccn1`, the entry is “inactive”. Consider `CCCCCCCCN1C(=O)[C@H](CC(=O)NCc2cccs2)C[C@@]2(C(=O)OCC)CCCC=C12`, for which the Potency was 39.8 µM (active).

On to `COc1ccc(Cl)cc1C(=O)Nc1ccc2nc(Nc3cccc(Cl)c3)cc(C)c2c1`, for which the Potency entry was “inactive”. As for `OC(COc1ccc(Cl)cc1)CSc1ccccn1` (centres undefined), the entry is “inactive”; as for `CCOC(=O)C1CCN(C(c2ccc(OC)c(OC)c2)c2sc3nc(C)nn3c2O)CC1` (centres undefined), “inactive”.

Take `CCN(CC)CCCNC(=O)CSc1c2c(nc3cc(Cl)ccc13)CCCC2`: the Potency was 28.2 µM (active). As for `CC1=NN2C(=N)/C(=C\c3cc(C)n(-c4ccc(C)cc4)c3C)C(=O)N=C2S1`, the entry is “inactive”. In the case of `O=C1c2cccc3cccc(c23)C(=O)C1(O)O`, the Potency is 15 µM (active). The value for `CCC(C)Sc1ccc(-c2nc3cnccn3c2NC2CCCCC2)cc1` (centres undefined) was “inactive”; that for `COc1ccc(-n2c(N)c(C(=O)NCc3ccco3)c3nc4ccccc4nc32)cc1OC` was “inactive”.

Turning to `O=C(NCc1ccccc1)c1c(Cl)nc(Cl)c(Cl)c1Cl`, the Potency is 39.8 µM (active). As for `CCN(CC)CCn1c(C)nc2c(sc3nc4c(cc32)COC(C)(C)C4)c1=O`, the entry is “inactive”; as for `COc1ccccc1N1CCN(S(=O)(=O)c2ccc(-n3cnnn3)cc2)CC1`, “inactive”; as for `O=C(O)COc1ccccc1/C=N/Nc1ccc(S(=O)(=O)Nc2ccc(Cl)cc2)cc1[N+](=O)[O-]`, “inactive”. As for `C=CCn1c(=N)c(C#N)cc2c(=O)n3ccccc3nc21`, the entry is “inactive”; as for `COC(=O)[C@@]1(Cc2ccc(F)cc2)[C@H]2c3cc(C(=O)N4CCCC4)n(Cc4ccccc4)c3C[C@H]2CN1C(=O)c1ccccc1`, 25.1 µM (active); as for `Nc1c(C(=O)NCc2ccc(Cl)cc2)sc2nc(-c3ccc(F)cc3)ccc12`, “inactive”. The value for `CC(C)(C)c1cc2ncnc(N3CCCCC3)c2s1` was “inactive”; that for `O=C(Cc1nc2ccccc2nc1O)c1ccccc1` was “inactive”.

Take `Nc1c(C(=O)Nc2ccc(F)cc2)sc2nc(-c3ccco3)ccc12`: the Potency result was “inactive”. As to `Cc1cc(/C=C2\Cc3ccccc3C2=O)c(C)n1-c1ccccc1`, the Potency result was “inactive”. The value for `Cc1c(C(=O)Nc2ccc(S(=O)(=O)N(C)C3CCN(C)CC3)cc2)oc2c(Cl)cccc12` was 39.8 µM (active).

In the case of `CSc1nc(N2CCOCC2)nc2ccc(C)cc12`, the Potency result is “inactive”. For the molecule `COc1cc(OC)c(N2CC(C(=O)Nc3cccc(C(=O)NC4CC4)c3)CC2=O)cc1Cl` (centres undefined), the Potency entry was “inactive”. The value for `CCc1ccc(S(=O)(=O)Nc2ccc(-c3nc4cccnc4s3)cc2)s1` was “inactive”; that for `COc1ccc(C(=O)/C=C/c2ccc(O)cc2)c(O)c1CC=C(C)C` was 39.8 µM (active); that for `Cc1ccc(-n2c(C)cc(/C=N/NC(=O)Cn3c4ccccc4c(=O)c4ccccc43)c2C)cc1` was “inactive”. As for `Cc1cc(Nc2cccc(Cl)c2)nc2ccc(NC(=O)c3cncc(Br)c3)cc12`, the entry is “inactive”.

In the case of `Cc1ccc(C(=O)C2=C(O)C(=O)N(Cc3cccnc3)C2c2ccc(Cl)cc2)o1` (centres undefined), the Potency result was “inactive”. On to `CCOC(=O)c1c(-c2ccc(C)cc2)csc1NC(=O)/C(C#N)=C/c1ccc(O)c(OC)c1`, for which the Potency result was “inactive”.

`COCCNc1nc(NCc2ccc(NC(C)=O)cc2)c2sc(-c3ccccc3)cc2n1`: the Potency is 31.6 µM (active). The value for `COc1ccc(-n2c(=O)/c(=C\c3cccs3)s/c2=C(/C#N)C(=O)NCCN2CCOCC2)cc1` was “inactive”.
